# Where “and” joins values, the source holds several entries; their conditions need not be identical. Identical values can stand only once. Results filed as inconclusive are left out. Entries that show only a call come without a potency. Some structures have more than one record in an assay (separate samples or runs), and their calls can disagree. Calls of active or inactive are those of the source. The call rests on the fitted dose curve; in most records, active means well fitted inhibition curve with a large enough effect; inconclusive means small, poorly fitted or top-dose-only effect; inactive means flat fitted curve, though single readings scatter.
# Biological target: Voltage-gated inwardly rectifying potassium channel KCNH2 (Homo sapiens) (UniProt Q12809)
# Assay: qHTS Assay for Small Molecule Inhibitors of the Human hERG Channel Activity (AID 588834);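 further: lower thallium flux fluorescence means stronger hERG block; nearly all actives have a fitted effect of over 50% in size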
# Conditions: U2OS BacMam hERG, FluxOR thallium flux fluorescence; series mostly up to 46.1 µM
# From the text: NIH Chemical Genomics Center [NCGC]
# National Institutes of Environmental Health Sciences [NIEHS]
# National Toxicology Program [NTP]
# We have developed a 1536-well cell-based assay for quantitative high throughput screening (qHTS) to determine in vitro hERG channel blockage as a measure of cardio toxicity with small molecules. This particular assay uses the U2OS cell line which is derived from human osteosarcoma.
# NCGC Assay Protocol Summary:
# HERG assay (FluxORTM thallium flux assay) was initially developed by Invitrogen/Molecular Probes, and then miniaturized into 1536-well plate in a homogeneous format by NCGC. This assay measures the activity of potassium channel using thallium dye (FluxOR) flux as surrogate measurement for potassium into the cells with a FDSS-7000 kinetic plate reader (Hamamatsu Corp., Hamamatsu City, Japan). The hERG ion channel is transduced into mammalian cells (U2OS) using a baculovirus (Bacmam) construct harboring the hERG K+ ion channel. So far we screened LOPAC1280 library (Sigma), the NTP collection of 1408 compounds, and the NCGC Pharmaceutical Collection (NPC), in which many well defined HERG blockers are present. The rank order potencies of many of these compounds are similar to that of other HERG assays (membrane potential, Rb+ flux, patch clamp, etc). This quick and homogeneous assay is also found to be sensitive, specific, and robust.
# Using the FluxORTM thallium flux assay, the activity of potassium channel using thallium dye (FluxOR) flux as surrogate measurement for potassium into the cells was measured in the U2OS cell line transduced with hERG K+ ion channel using a baculovirus (Bacmam) using Opti-MEM medium (Invitrogen) containing 2% fetal calf serum (FCS, HyCone) following loading buffer addition, compound treatment for around 10 minutes and finally adding stimulation buffer. The assay was performed in black clear Kalypsys 1536-well plates. In the screen, Astemizole was used as positive controls. Library compounds were measured for their ability to cause hERG channel blockage in the cell line, as reflected by a decrease in fluorescence intensity, in a concentration-dependent manner. […] AC50 values were determined from concentration-response data modeled with the standard Hill equation.
# qHTS protocol for hERG-U2OS cellular assay
# [Step] [Parameter] [Value] [Description]
# 1. Day 1: Replace medium in 70-80% confluent T225 flask with 2.5 mL of hERG-BacMam virus plus 12.5 mL of phosphate buffered saline (PBS) (corresponding roughly to a multiplicity of infection ratio of 100 virus particles/cell)
# 2. Incubation: 4 hrs @ room Temperature in Dark
# 3. Reagent; Remove virus; wash once with 25 ml DPBS
# 4. Reagent; 35 ml culture medium
# 5. Incubation; 37 °C overnight
# 6. Day2: Reagent; 3 uL; 2000 U2OS cells/well
# 7. Time; 4 hr; 37 °C incubation
# 8. Loading buffer; 1 uL; 0.7X;
# 9. Incubation: 1hr @ RT in Dark.
# 12. Time; 10min; 37 °C incubation
# 13. Read fluorescence Intensity on FDSS for 10 Sec with 1 sec interval
# 14. Reagent; 1 uL; stimulation buffer
# 15. Read fluorescence Intensity on FDSS for 2 min with 1 sec interval
# 16. Detection; Fluorescence Intensity; FDSS
# Potency means the concentration at half of the fitted maximal effect.
# Sequence of Voltage-gated inwardly rectifying potassium channel KCNH2 (Homo sapiens) (Q12809 whole entry, looked up): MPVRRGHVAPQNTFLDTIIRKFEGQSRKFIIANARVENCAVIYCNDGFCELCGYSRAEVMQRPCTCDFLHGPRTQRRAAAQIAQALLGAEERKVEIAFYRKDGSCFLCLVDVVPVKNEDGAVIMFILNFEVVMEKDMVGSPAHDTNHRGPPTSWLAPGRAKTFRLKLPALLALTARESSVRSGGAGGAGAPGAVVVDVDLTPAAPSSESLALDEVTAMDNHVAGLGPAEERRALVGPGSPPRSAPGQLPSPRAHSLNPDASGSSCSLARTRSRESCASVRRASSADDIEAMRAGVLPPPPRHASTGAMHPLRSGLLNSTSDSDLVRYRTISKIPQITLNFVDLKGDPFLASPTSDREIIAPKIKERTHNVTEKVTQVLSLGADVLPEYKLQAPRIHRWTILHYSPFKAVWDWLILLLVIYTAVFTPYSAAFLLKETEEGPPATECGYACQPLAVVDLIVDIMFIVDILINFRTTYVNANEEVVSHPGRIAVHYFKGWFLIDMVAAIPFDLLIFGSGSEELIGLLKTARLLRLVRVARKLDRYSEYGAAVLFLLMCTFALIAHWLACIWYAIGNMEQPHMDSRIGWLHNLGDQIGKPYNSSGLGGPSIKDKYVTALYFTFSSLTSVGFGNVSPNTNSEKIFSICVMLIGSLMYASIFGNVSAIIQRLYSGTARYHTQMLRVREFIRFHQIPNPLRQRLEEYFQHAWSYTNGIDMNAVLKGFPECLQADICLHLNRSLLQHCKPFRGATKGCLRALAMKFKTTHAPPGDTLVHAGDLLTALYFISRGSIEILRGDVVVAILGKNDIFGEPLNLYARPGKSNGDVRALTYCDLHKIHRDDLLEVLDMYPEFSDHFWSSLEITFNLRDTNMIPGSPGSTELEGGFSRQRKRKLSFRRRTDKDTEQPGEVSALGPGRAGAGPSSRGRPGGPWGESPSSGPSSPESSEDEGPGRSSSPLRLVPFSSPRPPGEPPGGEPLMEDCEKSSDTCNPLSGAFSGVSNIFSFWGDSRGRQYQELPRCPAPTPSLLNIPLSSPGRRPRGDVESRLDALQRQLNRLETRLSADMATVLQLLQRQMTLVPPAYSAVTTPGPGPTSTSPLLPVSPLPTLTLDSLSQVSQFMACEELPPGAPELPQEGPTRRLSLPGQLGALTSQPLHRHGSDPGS
row,SMILES,Potency
1,CC(=O)Oc1ccc(C)cc1,inactive
2,Cc1ncc(CO)c(C=O)c1O,inactive
3,O=C(O)Cc1csc(-c2ccc(Cl)cc2)n1,inactive
4,CCNC(=O)NCc1cccc(Cl)c1,inactive
5,NC(=O)c1ccccc1O,inactive
6,O=C(O)P(=O)(O)O,inactive
7,CCC(C(=O)OCCOCCN(CC)CC)c1ccccc1 (stereo not given),inactive
8,CCN(CC)CCOC(=O)C(Cc1cccc2ccccc12)CC1CCCO1 (stereo not given),7.94 µM (active)
9,CCCCNc1ccc(C(=O)OCCOCCOCCOCCOCCOCCOCCOCCOCCOC)cc1,inactive
10,CC(C)n1c(/C=C/[C@@H](O)C[C@@H](O)CC(=O)O)c(-c2ccc(F)cc2)c2ccccc21,inactive
11,COP(=O)(OC)OC(c1ccc(Cl)cc1)P(=O)(OC)OC (stereo not given),inactive
12,CC(C)[C@@H]1CC[C@@H](C)CC1=O,inactive
13,NC(=O)n1c(O)c(C(=O)c2cccs2)c2cc(Cl)ccc21,inactive
14,NS(=O)(=O)c1ccc(Cl)c(S(N)(=O)=O)c1,inactive
15,NC(N)=NCc1cccc(I)c1,inactive
16,N[C@H](C(=O)O)[C@@H](O)c1ccc(O)c(O)c1,inactive
17,C/C=C/C=N/NC(=O)c1ccncc1,inactive
18,C#C[C@]1(O)CC[C@H]2[C@@H]3CCc4cc(OC)ccc4[C@H]3CC[C@@]21C,inactive
19,NCCNC(=O)c1ccc(Cl)cn1,inactive
20,O=C1OC2(c3ccccc31)c1cc(Br)c(O)c(Br)c1Oc1c2cc(Br)c(O)c1Br,5.62 µM (active)

row,SMILES,Potency
1,CCOc1ccccc1C(N)=O,inactive
2,CCCCCCCCCCC[C@@H](C[C@@H]1OC(=O)[C@H]1CCCCCC)OC(=O)[C@H](CC(C)C)NC=O,inactive
3,COc1ccc(/C=N/NC(=O)c2ccncc2)cc1OC,inactive
4,CCC(Cc1c(I)cc(I)c(N)c1I)C(=O)O (stereo not given),inactive
5,CCCCCCCCCCCCCCCCO,inactive
6,O=C(CN1CCN(Cc2ccc3c(c2)OCO3)CC1)N1c2ccccc2Sc2ccccc21,2.51 µM (active)
7,O=C(O)C1(C(=O)O)CCC1.[NH2-].[NH2-].[Pt+2],inactive
8,CCNC(=O)/C=C/c1cccc(Br)c1,inactive
9,Cn1c(=O)c2[nH]c(Br)nc2n(C)c1=O,inactive
10,O=C(O)CCNC(=O)c1ccccc1,inactive
11,CCCCC(CC)COC(=O)c1ccc(N(C)C)cc1 (stereo not given),inactive and 28.2 µM (active)
12,CCCCCCCCCCCCCCCC(=O)O,inactive
13,CC(=O)N[C@@H](CCC(=O)O)C(=O)O,inactive
14,O=S(c1cc(Cl)cc(Cl)c1O)c1cc(Cl)cc(Cl)c1O,inactive
15,CCOC(=O)[C@H](CCc1ccccc1)N[C@@H](C)C(=O)N1[C@H](C(=O)O)C[C@@H]2CCC[C@@H]21,inactive
16,CC(=O)Nc1ccc(S(=O)(=O)Nc2ccc([N+](=O)[O-])cc2)cc1,inactive
17,CNCCCCOc1ccccc1Cc1ccccc1,6.31 µM (active)
18,COc1cc(C)nc(-n2nc(C)cc2OC)n1,inactive
19,CC(C)=CCOc1ccc(/C=C/C(=O)c2ccc(OCC=C(C)C)cc2OCC(=O)O)cc1,inactive
20,CC(C(=O)O)c1cccc(Oc2ccccc2)c1 (stereo not given),inactive
